Screening data (PubChem)
Shown are actives, neighbours in structure and some others; about 6% of the full set was active somewhere.
D3 antag – blocks the human D3 dopamine receptor; max response, negative = inhibition, %; 360,000 tested, 2.5% active; D3R cells, DiscoveRx beta-arrestin luminescence, antagonist mode; stronger effect = lower value; P35462; AID 652054; in the data active = max response below about -50%; inconclusive = no clear call, values can overlap the other calls; note: % is set by controls: 0 for no effect and ±100 for the full control effect
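Cells plated overnight at 1500 cells/well, then exposed to library compounds with dopamine controls for 90 minutes at 37 degrees C. DiscoveRx reagent added for 30–60 minutes at room temperature; luminescence read, quantitative HTS format.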
D1 antag – antagonists of human D1 dopamine receptor. P21728. AID 504652. activity change, negative = inhibition, % at 10 µM. 360,000 tested, 3.2% active. HEK293 TREx D1 cells, calcium flux, dopamine EC80; stronger effect = lower value; in the data active = activity change below about -30%; note: % is set by controls: 0 for no effect and ±100 for the full control effect
Target sequence (P21728 whole entry, looked up): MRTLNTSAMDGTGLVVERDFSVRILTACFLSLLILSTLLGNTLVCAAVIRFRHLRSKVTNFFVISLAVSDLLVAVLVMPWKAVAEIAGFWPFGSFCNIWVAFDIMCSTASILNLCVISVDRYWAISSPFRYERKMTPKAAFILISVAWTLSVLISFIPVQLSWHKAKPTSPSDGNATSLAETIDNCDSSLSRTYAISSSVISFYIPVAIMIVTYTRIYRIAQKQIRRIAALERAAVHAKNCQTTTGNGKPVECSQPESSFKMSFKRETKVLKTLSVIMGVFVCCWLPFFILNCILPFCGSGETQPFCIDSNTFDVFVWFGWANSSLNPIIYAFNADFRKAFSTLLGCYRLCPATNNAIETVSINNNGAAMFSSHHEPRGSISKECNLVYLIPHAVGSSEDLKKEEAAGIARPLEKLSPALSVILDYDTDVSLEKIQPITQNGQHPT
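Cells carrying a force-coupled, tetracycline-inducible human D1 receptor report calcium flux. Each well gets a 10 s baseline, compound with 180 s monitoring, then an EC80 dopamine stimulus with a second 180 s kinetic read.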
D3 ag – activates the human D3 dopamine receptor; 410,000 tested, 0.58% active; max activation, %; P35462; D3R DiscoveRx beta-arrestin cells, luminescence, 90 min; in the data active = max activation above about 30%; note: 0% is about no effect
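Agonist-mode cell screen: cells plated at 1500/well and incubated overnight at 37 °C, then exposed to library compounds for 90 min at 37 °C. Detection reagent was added for 30–60 min at room temperature, and luminescence was read.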
D1 potentiator – human D1 dopamine receptor positive modulation. potentiation, % at 10 µM. 360,000 tested, 0.036% active. HEK293 TREx D1 cells, calcium flux, dopamine EC20 potentiation. P21728. AID 504651; in the data active = potentiation above about 30%; note: 0% is about no effect
D1 agonist – agonists of human D1 dopamine receptor; P21728; HEK293 T-REx D1 cells, calcium flux, agonist mode; activation, % at 2 µM; 360,000 tested, 1% active; AID 504660; in the data active = activation above about 30%; note: 0% is about no effect
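Agonism was scored from calcium flux recorded over 180 s (1 read/s) after pintool compound addition, following a 10-cycle baseline. Cells were inducible force-coupled HEK293 TREx D1, plated overnight at 30 C and loaded with no-wash calcium dye.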
* = called active by the depositor.

Screening Cc1c(C(=O)Nc2cccc(C#N)c2)sc2nc3n(c(=O)c12)CCCCC3 returned D1 antag 4, D3 ag 2, D1 potentiator -3 and D1 agonist 2.
`CCOC(=O)NC(NCCc1ccccc1)(C(F)(F)F)C(F)(F)F` gave D3 antag -6, D3 ag 31*, D1 potentiator -5 and D1 agonist 0.
For O=C(COC(=O)c1cccc(OC(F)F)c1)NC(=O)NC1CCCCC1 the results were D3 antag 0, D1 antag -11, D3 ag 1, D1 potentiator -3 and D1 agonist 43*.
`COc1ccc(-c2cc(C(=O)OC3CCOC3=O)c3ccccc3n2)cc1` (centres undefined) gave D3 antag -1, D1 antag -32*, D3 ag -5, D1 potentiator -5 and D1 agonist 2.
Cc1ccc2c(CC(=O)Nc3ccc(S(=O)(=O)N4CCCC(C)C4)cc3)coc2c1 (centres undefined) was read as D1 antag -3, D3 ag 7, D1 potentiator 2 and D1 agonist 6.
Screening COC(=O)c1ccc(Oc2cc(C)nc(-n3nc(C)cc3C)n2)cc1 returned D3 antag -82* and D3 ag -28.
O=C(CN1C(=O)C2CCCCN2c2ccc(C(=O)N3CCCC3)cc21)NCc1cccc(Cl)c1 (centres undefined) was read as D1 antag 6, D3 ag 6, D1 potentiator -2 and D1 agonist 3.
Screening CC1=C(C(=O)Nc2ccc(C)cc2C)C(C(C)C)n2nc(SCc3ccccc3Cl)nc2N1 (centres undefined) returned D1 antag 6, D3 ag -8, D1 potentiator 1 and D1 agonist 0.
For Cc1onc(-c2ccccc2)c1C(=O)NNC(=S)NC(=O)c1ccc(Br)cc1 the results were D3 antag -26, D1 antag 12, D3 ag -18, D1 potentiator -1 and D1 agonist 134*.
For Cc1ccc(CNC(=O)C2CCN(S(=O)(=O)c3c(C)noc3/C=C/c3ccccc3F)CC2)o1 the results were D1 antag 17, D3 ag 0, D1 potentiator 3 and D1 agonist 18.
For Cc1cc(C(c2ccc(C)o2)c2ccc(C)o2)c(O)c([N+](=O)[O-])c1 the results were D3 antag -97*, D1 antag 31, D3 ag -6, D1 potentiator 1 and D1 agonist 3.
`O=C(c1ccco1)N1CCN(CCCCN2C(=O)c3ccccc3C2=O)CC1` gave D3 antag -10, D1 antag 9, D3 ag 57*, D1 potentiator 0 and D1 agonist 0.
For COc1ccc([N+](=O)[O-])cc1COc1ccc2c(-c3ccccc3)cc(=O)oc2c1 the results were D3 antag -13, D1 antag -33*, D3 ag -4, D1 potentiator -14 and D1 agonist 5.
`CCn1ccc2cc(S(=O)(=O)N3CCC(C(=O)NCCc4ccccc4Cl)CC3)ccc21` gave D1 antag -40*, D3 ag 0, D1 potentiator 3 and D1 agonist 3.
For COc1ccc(Br)cc1CNc1ccc(O)cc1 the results were D3 antag -66*, D1 antag 26, D3 ag -2, D1 potentiator 0 and D1 agonist 2.
Screening CCOc1ccc2nc(N3CCCC(C(=O)Nc4cc(Cl)c(OC)cc4OC)C3)sc2c1 (centres undefined) returned D1 antag 0, D3 ag 5, D1 potentiator -3 and D1 agonist 1.
Screening Cc1ccc(C)c(NC(=O)C(Cc2ccccc2)N2Cc3ccccc3C2=O)c1 (centres undefined) returned D1 antag -2, D3 ag -18, D1 potentiator 0 and D1 agonist 0.
`CCc1ccccc1NC(=O)Cn1c(=O)n(Cc2ccco2)c(=O)c2ccccc21` gave D1 antag 0, D3 ag -5, D1 potentiator 0 and D1 agonist 0.
For Cc1c(Cl)cccc1NC(=S)N(CCCN1CCOCC1)Cc1ccco1 the results were D3 antag 0, D1 antag -11, D3 ag -18, D1 potentiator -4 and D1 agonist 3.
